Experimental data reported in PubChem BioAssay (EPA / NIEHS).
Where “and” joins values, the source holds several entries; their conditions need not be identical. Equal entries are not always repeated. Calls of active or inactive are those of the source. The calls were made as follows: active = hit-call score of the fitted dose curve at least 0.9, where 1 is the maximum; inactive = score below 0.9.

Read-out: urokinase plasminogen activator (uPA), PLAU (gene 5328)
Experiment: BSK_BE3C_uPA: BioMAP Diversity Plus: BE3C Assay for urokinase plasminogen activator (uPA) Biomarker Activity (AID 2283038);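 as to outcome: uPA read one day after compound addition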
Details: primary human bronchial epithelial cells; actives raise or lower the signal
Method: BSK_BE3C is a cell-based, multiplexed-readout assay that uses bronchial epithelial cell, a human lung primary cell, with measurements taken at 24 hours after chemical dosing in a 96-well plate.BSK_BE3CA is an assay component measured in the BSK_BE3C assay. It measures uPA antibody related to regulation of gene expression using ELISA technology.Data from the assay component BSK_BE3CA was analyzed into 1 assay endpoint. This assay endpoint, BSK_BE3CA, was analyzed with bidirectional fitting relative to DMSO as the negative control and baseline of activity. Using a type of binding reporter, gain or loss-of-signal activity can be used to understand changes in the signaling as they relate to the gene PLAU. Furthermore, this assay endpoint can be referred to as a primary readout, because this assay has produced multiple assay endpoints where this one serves a signaling function. To generalize the intended target to other relatable targets, this assay endpoint is annotated to the protease intended target family, where the subfamily is serine protease.
The levels of cell surface (or secreted, indicated by the prefix "s") biomarker endpoints were measured by ELISA. Overt cytotoxicity to cells in confluent adherent cultures (all systems other than the BT system) was assessed by measuring total protein levels using sulforhodamine B (SRB) staining in parallel cultures at the time of biomarker measurements, indicated as SRB endpoints. For proliferation assays for adherent cell types, individual cell types are cultured at sub-confluence and relative cell numbers quantified by SRB staining at time points optimized for each system (48 h: 3C and CASM3C systems; 72 h: BT and HDF3CGF systems; 96 h: SAg system). SRB was performed by staining cells with 0.1% SRB after fixation with 10% TCA and reading wells at 560 nm.Viability and proliferation of PBMC (T cells) was quantified by Alamar Blue reduction for the SAg and BT systems. For PBMC viability (referred to as PBMC Cytotoxicity within the assay endpoint names), cells were plated (75,000/well in a 96-well plate) and then chemical samples added for 1 h before addition of activators, SEB and TSST-1 (20 ng/mL final concentration each). Cells were incubated for 90 h. Then, Alamar Blue (20 uL/well) (Invitrogen, Cat DAL1100) was added for 6 h, and the plates were read with a fluorescence microplate reader at 546/580 nm (excitation/emission). For PBMC proliferation, cells were plated and activated as above but incubated for only 16 h prior to addition of Alamar Blue. Plates were read after 6 h.

SMILES | outcome | AC50
O=C(c1ccc(O)cc1)c1ccc(O)cc1O | inactive | 
S=C(NC1CCCCC1)NC1CCCCC1 | inactive | 
c1ccc2c(c1)ccc1ncccc12 | inactive | 
CCO[Si](C)(OCC)OCC | inactive | 
C=CC(=O)OCC(Br)CBr (stereo unspecified) | inactive | 
CCCCCCCCCCCCCCCC[N+](C)(C)CC |  | 2.25 µM (active)
O=C(Cl)c1cc(C(=O)Cl)cc(C(=O)Cl)c1 |  | 20 µM (active)
O=C1CCCN1CCO | inactive | 
O=c1c2ccccc2oc2ccccc12 | inactive | 
CCCCCCCCc1ccc(Nc2ccc(CCCCCCCC)cc2)cc1 | inactive | 
CN1C(=O)N(C)C(O)C1O (stereo unspecified) | inactive | 
CC1OC1C1CCC2(C)OC2C1 (stereo unspecified) | inactive | 
CCO[Si](CCCN=C=O)(OCC)OCC | inactive | 
CCCCC(CC)COC(=O)c1ccccc1O (stereo unspecified) | inactive | 
CCOc1nc(F)cc2nc(S(=O)(=O)Nc3c(Cl)cccc3C(=O)OC)nn12 | inactive | 
CCOC(=O)c1ccccc1C(=C1C=C(Br)C(=O)C(Br)=C1)c1cc(Br)c(O)c(Br)c1 |  | 3.81 µM (active) and 4.21 µM (active)
O=Nc1ccc(O)cc1 | inactive | 
c1ccc(-c2ccccn2)nc1 | inactive | 

SMILES | outcome | AC50
C=CCOCC(O)CCl (stereo unspecified) | inactive | 
CC(C)C(=O)C(C)C | inactive | 
C#CC1(O)CC[C@H]2[C@@H]3CCC4=CCCC[C@@H]4[C@H]3CC[C@@]21C (stereo partly specified) |  | 20 µM (active)
COc1ccc2nc(N)sc2c1 | inactive | 
C/C=C\C/C=C/CCCCCCCCOC(C)=O | inactive | 
CCCCNc1ccc(NCCCC)c2c1C(=O)c1ccccc1C2=O |  | 5 µM (active)
C=CCOc1c(Br)cc(Br)cc1Br |  | 20 µM (active)
O=C(Nc1ccccc1SSc1ccccc1NC(=O)c1ccccc1)c1ccccc1 | inactive | 
CCCCC/C=C\C/C=C\CCCCCCCC(=O)OC | inactive | 
COCc1c(C(C)C)nc(C(C)C)c(/C=C/[C@@H](O)C[C@@H](O)CC(=O)O)c1-c1ccc(F)cc1 | inactive | 
CC(C)(c1cc(Br)c(OCCO)c(Br)c1)c1cc(Br)c(OCCO)c(Br)c1 | inactive | 
N#[N+]c1ccc2c(S(=O)(=O)[O-])cccc2c1O | inactive | 
Nc1ccc(N)c(Cl)c1 | inactive | 
CCCCC(CC)COCC1CO1 (stereo unspecified) | inactive | 
C=C[Si](OC(C)=O)(OC(C)=O)OC(C)=O | inactive | 
c1ccc2c(c1)ccc1cc3c(ccc4ccccc43)cc12 | inactive | 
C=CC=CC=CCCCCC | inactive | 
CO[Si](OC)(OC)c1ccccc1 | inactive | 
